Source: PubChem BioAssay AID1159580 (chemical genetic matrix, 2015)
In all, about 5,500 compounds went through this assay and about 2,000 (36%) were called active. About 18% were inconclusive and are not listed. The list shows a part of the results. A number with no mark means an inactive call. Cut-off read from the data, not from the text of the source: active = normalized growth mostly below about 0.91 (no sharp cut-off); inconclusive = no clear call, values can overlap the other calls; inactive = mostly above about 0.92.

Experiment: chemical genetic growth profiling, strain panel (AID 1159580);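 note: tested at 20 µM; growth read once vehicle control cultures reached saturation at 30 °C; 1 = growth at the plate median or of vehicle wells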
Conditions: growth OD
[1] = S. cerevisiae deletion strains, locus YAL013W, strain DEP1, stronger effect = lower value
[2] = S. cerevisiae deletion strains, locus YBR229C, strain ROT2, stronger effect = lower value
[3] = S. cerevisiae deletion strains, locus YDL101C, strain DUN1, stronger effect = lower value
[4] = S. cerevisiae deletion strains, locus YDR150W, strain NUM1, stronger effect = lower value
[5] = S. cerevisiae deletion strains, locus YEL061C, strain CIN8, stronger effect = lower value
[6] = S. cerevisiae deletion strains, locus YGR078C, strain PAC10, stronger effect = lower value
[7] = S. cerevisiae deletion strains, locus YHR030C, strain SLT2, stronger effect = lower value
[8] = S. cerevisiae deletion strains, locus YHR087W, strain rtc3, stronger effect = lower value
[9] = S. cerevisiae deletion strains, locus YJR043C, strain POL32, stronger effect = lower value
[10] = S. cerevisiae deletion strains, locus YJR075W, strain HOC1, stronger effect = lower value
[11] = S. cerevisiae deletion strains, locus YKL190W, strain CNB1, stronger effect = lower value
[12] = S. cerevisiae deletion strains, locus YLR039C, strain RIC1, stronger effect = lower value
[13] = S. cerevisiae deletion strains, locus YLR058C, strain SHM2 (second series), stronger effect = lower value
[14] = S. cerevisiae deletion strains, locus YLR085C, strain ARP6, stronger effect = lower value
[15] = S. cerevisiae deletion strains, locus YLR262C, strain YPT6, stronger effect = lower value
[16] = S. cerevisiae deletion strains, locus YML094W, strain GIM5, stronger effect = lower value
[17] = S. cerevisiae deletion strains, locus YMR219W, strain ESC1, stronger effect = lower value
[18] = S. cerevisiae deletion strains, locus YMR263W, strain SAP30, stronger effect = lower value
[19] = S. cerevisiae deletion strains, locus YNL153C, strain GIM3, stronger effect = lower value
[20] = S. cerevisiae deletion strains, locus YNL298W, strain CLA4 (second series), stronger effect = lower value
[21] = S. cerevisiae deletion strains, locus YNL322C, strain KRE1, stronger effect = lower value
[22] = S. cerevisiae deletion strains, locus YNR030W, strain Alg12, stronger effect = lower value
[23] = S. cerevisiae deletion strains, locus YPL055C, strain LGE1, stronger effect = lower value
[24] = S. cerevisiae deletion strains, locus YPL241C, strain CIN2, stronger effect = lower value
[25] = S. cerevisiae deletion strains, locus YPR135W, strain CTF4, stronger effect = lower value
[26] = S. cerevisiae deletion strains, locus YAL040C, strain CLN3, stronger effect = lower value
[27] = S. cerevisiae deletion strains, locus YER002W, strain NOP16, stronger effect = lower value
[28] = S. cerevisiae deletion strains, locus YNL175C, strain NOP13, stronger effect = lower value
[29] = S. cerevisiae deletion strains, locus YNL197C, strain WHI3, stronger effect = lower value
[30] = S. cerevisiae deletion strains, locus YNL224C, strain SQS1, stronger effect = lower value
[31] = S. cerevisiae deletion strains, locus YOR083W, strain WHI5 (second series), stronger effect = lower value

Structure (SMILES): CC(=O)NN(C)c1ccc(C(F)(F)F)cc1[N+](=O)[O-]
- normalized growth [1]: 1.01
- normalized growth [2]: 1.01
- normalized growth [3]: 1
- normalized growth [4]: 0.991
- normalized growth [5]: 1.02
- normalized growth [6]: 1
- normalized growth [7]: 1.11
- normalized growth [8]: 1.01
- normalized growth (S. cerevisiae deletion strains, locus YJL187C, strain SWE1, stronger effect = lower value): 1.02
- normalized growth [9]: 1.01
- normalized growth [10]: 1
- normalized growth [11]: 1.01
- normalized growth [12]: 1
- normalized growth [13]: 1.01
- normalized growth [14]: 1.04
- normalized growth [15]: 0.986
- normalized growth [16]: 1.02
- normalized growth [17]: 1.01
- normalized growth [18]: 1.01
- normalized growth [19]: 1.01
- normalized growth [20]: 1.01
- normalized growth [21]: 1.01
- normalized growth [22]: 1.02
- normalized growth [23]: 0.989
- normalized growth [24]: 1.02
- normalized growth [25]: 1.07

Structure (SMILES): NNC(=S)Nc1ccc(C(F)(F)F)cc1
- normalized growth [1]: 0.918 (active)
- normalized growth [2]: 0.895 (active)
- normalized growth (S. cerevisiae deletion strains, locus YCL061C, strain MRC1, stronger effect = lower value): 0.872 (active)
- normalized growth [3]: 0.982
- normalized growth [4]: 0.899
- normalized growth [5]: 0.796 (active)
- normalized growth [6]: 0.867 (active)
- normalized growth [7]: 0.331 (active)
- normalized growth [8]: 0.899 (active)
- normalized growth [9]: 0.972
- normalized growth [10]: 0.961
- normalized growth [11]: 0.715 (active)
- normalized growth [12]: 0.847
- normalized growth [13]: 0.968
- normalized growth [14]: 0.254 (active)
- normalized growth [15]: 0.962
- normalized growth [16]: 0.703 (active)
- normalized growth [17]: 0.985
- normalized growth [18]: 0.937
- normalized growth [19]: 0.912 (active)
- normalized growth [20]: 0.378 (active)
- normalized growth [21]: 0.999
- normalized growth [22]: 0.522 (active)
- normalized growth [23]: 0.735 (active)
- normalized growth [24]: 0.661 (active)
- normalized growth [25]: 0.513 (active)
- normalized growth (S. cerevisiae strains, strain wild type, stronger effect = lower value): 0.756 (active)

Structure (SMILES): CN(NC(=S)Nc1cc(Cl)ccc1Cl)c1ccc(C(F)(F)F)cc1[N+](=O)[O-]
- normalized growth (S. cerevisiae deletion strains, locus YAR019C, strain CDC15, stronger effect = lower value): 0.972
- normalized growth (S. cerevisiae deletion strains, locus YBL105C, strain PKC1, stronger effect = lower value): 0.972
- normalized growth (S. cerevisiae deletion strains, locus YBR135W, strain CKS1, stronger effect = lower value): 0.982
- normalized growth (S. cerevisiae deletion strains, locus YBR136W, strain MEC1, stronger effect = lower value): 0.97
- normalized growth (S. cerevisiae deletion strains, locus YBR160W, strain CDC28, stronger effect = lower value): 0.979
- normalized growth (S. cerevisiae deletion strains, locus YDL017W, strain CDC7, stronger effect = lower value): 0.972
- normalized growth (S. cerevisiae deletion strains, locus YDL028C, strain MPS1, stronger effect = lower value): 0.985
- normalized growth [3]: 0.969
- normalized growth (S. cerevisiae deletion strains, locus YDL108W, strain KIN28, stronger effect = lower value): 0.969
- normalized growth (S. cerevisiae deletion strains, locus YDL132W, strain cdc53, stronger effect = lower value): 0.97
- normalized growth (S. cerevisiae deletion strains, locus YDL214C, strain PRR2, stronger effect = lower value): 0.946
- normalized growth (S. cerevisiae deletion strains, locus YDR052C, strain DBF4, stronger effect = lower value): 0.965
- normalized growth (S. cerevisiae deletion strains, locus YDR054C, strain cdc34, stronger effect = lower value): 0.97
- normalized growth (S. cerevisiae deletion strains, locus YDR226W, strain ADK1, stronger effect = lower value): 0.984
- normalized growth (S. cerevisiae deletion strains, locus YDR477W, strain SNF1, stronger effect = lower value): 0.964
- normalized growth (S. cerevisiae deletion strains, locus YER123W, strain YCK3, stronger effect = lower value): 0.893
- normalized growth (S. cerevisiae deletion strains, locus YER133W, strain GLC7, stronger effect = lower value): 0.949
- normalized growth (S. cerevisiae deletion strains, locus YFL009W, strain cdc4, stronger effect = lower value): 0.977
- normalized growth (S. cerevisiae deletion strains, locus YFL029C, strain CAK1, stronger effect = lower value): 0.979
- normalized growth (S. cerevisiae deletion strains, locus YFR003C, strain YPI1, stronger effect = lower value): 0.973
- normalized growth (S. cerevisiae deletion strains, locus YFR019W, strain FAB1, stronger effect = lower value): 0.977
- normalized growth (S. cerevisiae deletion strains, locus YFR028C, strain CDC14, stronger effect = lower value): 0.978
- normalized growth (S. cerevisiae deletion strains, locus YGR040W, strain KSS1, stronger effect = lower value): 0.96
- normalized growth (S. cerevisiae deletion strains, locus YGR052W, strain FMP48, stronger effect = lower value): 0.96
- normalized growth (S. cerevisiae deletion strains, locus YGR092W, strain DBF2, stronger effect = lower value): 0.825
- normalized growth [7]: 0.711 (active)
- normalized growth (S. cerevisiae deletion strains, locus YHR079C, strain IRE1, stronger effect = lower value): 0.785
- normalized growth (S. cerevisiae deletion strains, locus YHR082C, strain KSP1, stronger effect = lower value): 1.03
- normalized growth (S. cerevisiae deletion strains, locus YHR205W, strain SCH9, stronger effect = lower value): 0.886
- normalized growth (S. cerevisiae deletion strains, locus YIL147C, strain SLN1, stronger effect = lower value): 0.971
- normalized growth (S. cerevisiae deletion strains, locus YJL095W, strain BCK1, stronger effect = lower value): 0.885
- normalized growth (S. cerevisiae deletion strains, locus YJL128C, strain PBS2, stronger effect = lower value): 0.929
- normalized growth (S. cerevisiae deletion strains, locus YJL157C, strain FAR1, stronger effect = lower value): 0.915
- normalized growth (S. cerevisiae deletion strains, locus YJR016C, strain ILV3, stronger effect = lower value): 0.971
- normalized growth (S. cerevisiae deletion strains, locus YJR066W, strain TOR1 (second series), stronger effect = lower value): 0.915
- normalized growth (S. cerevisiae deletion strains, locus YJR066W, strain TOR1, stronger effect = lower value): 0.973
- normalized growth (S. cerevisiae deletion strains, locus YKL048C, strain ELM1, stronger effect = lower value): 0.938
- normalized growth (S. cerevisiae deletion strains, locus YKL067W, strain YNK1, stronger effect = lower value): 0.953
- normalized growth (S. cerevisiae deletion strains, locus YKL101W, strain HSL1, stronger effect = lower value): 0.964
- normalized growth (S. cerevisiae deletion strains, locus YKL193C, strain SDS22, stronger effect = lower value): 0.952
- normalized growth (S. cerevisiae deletion strains, locus YKL203C, strain TOR2, stronger effect = lower value): 0.99
- normalized growth (S. cerevisiae deletion strains, locus YLR113W, strain HOG1, stronger effect = lower value): 0.74 (active)
- normalized growth (S. cerevisiae deletion strains, locus YLR133W, strain CKI1, stronger effect = lower value): 0.929
- normalized growth (S. cerevisiae deletion strains, locus YLR403W, strain SFP1, stronger effect = lower value): 0.929
- normalized growth (S. cerevisiae deletion strains, locus YML070W, strain DAK1, stronger effect = lower value): 0.922
- normalized growth (S. cerevisiae deletion strains, locus YMR001C, strain CDC5, stronger effect = lower value): 0.971
- normalized growth (S. cerevisiae deletion strains, locus YMR205C, strain PFK2 (second series), stronger effect = lower value): 0.967
- normalized growth (S. cerevisiae deletion strains, locus YMR277W, strain FCP1, stronger effect = lower value): 0.972
- normalized growth (S. cerevisiae deletion strains, locus YNL006W, strain LST8, stronger effect = lower value): 0.974
- normalized growth (S. cerevisiae deletion strains, locus YNL020C, strain ARK1, stronger effect = lower value): 0.897
- normalized growth (S. cerevisiae deletion strains, locus YNL161W, strain CBK1, stronger effect = lower value): 0.977
- normalized growth (S. cerevisiae deletion strains, locus YNL183C, strain NPR1, stronger effect = lower value): 0.972
- normalized growth (S. cerevisiae deletion strains, locus YNL207W, strain RIO2, stronger effect = lower value): 0.976
- normalized growth (S. cerevisiae deletion strains, locus YNL222W, strain SSU72, stronger effect = lower value): 0.982
- normalized growth (S. cerevisiae deletion strains, locus YNL307C, strain MCK1 (second series), stronger effect = lower value): 0.932
- normalized growth (S. cerevisiae deletion strains, locus YOL078W, strain AVO1, stronger effect = lower value): 0.974
- normalized growth (S. cerevisiae deletion strains, locus YOL136C, strain PFK27, stronger effect = lower value): 0.903
- normalized growth (S. cerevisiae deletion strains, locus YOR061W, strain CKA2, stronger effect = lower value): 0.907
- normalized growth (S. cerevisiae deletion strains, locus YOR119C, strain RIO1, stronger effect = lower value): 1.04
- normalized growth (S. cerevisiae deletion strains, locus YOR231W, strain MKK1, stronger effect = lower value): 0.847
- normalized growth (S. cerevisiae deletion strains, locus YOR329C, strain SCD5, stronger effect = lower value): 0.97
- normalized growth (S. cerevisiae deletion strains, locus YPL031C, strain PHO85, stronger effect = lower value): 0.937
- normalized growth (S. cerevisiae deletion strains, locus YPL153C, strain RAD53, stronger effect = lower value): 0.942
- normalized growth (S. cerevisiae deletion strains, locus YPL204W, strain HRR25, stronger effect = lower value): 0.911
- normalized growth (S. cerevisiae deletion strains, locus YPL209C, strain IPL1, stronger effect = lower value): 0.977
- normalized growth (S. cerevisiae deletion strains, locus YPL256C, strain CLN2, stronger effect = lower value): 0.762 (active)
- normalized growth (S. cerevisiae deletion strains, locus YPR025C, strain CCL1, stronger effect = lower value): 0.981
- normalized growth (S. cerevisiae deletion strains, locus YPR106W, strain ISR1, stronger effect = lower value): 0.981
- normalized growth (S. cerevisiae deletion strains, locus YPR111W, strain DBF20, stronger effect = lower value): 0.959
- normalized growth (S. cerevisiae deletion strains, strain NNK1, stronger effect = lower value): 0.951
- normalized growth (S. cerevisiae deletion strains, strain TSCII, stronger effect = lower value): 0.968

Structure (SMILES): O=C1C=CC(=O)C=C1
- normalized growth [26]: 0.986
- normalized growth [27]: 1
- normalized growth [6]: 0.912
- normalized growth [18]: 1
- normalized growth (S. cerevisiae deletion strains, locus YMR307W, strain GAS1, stronger effect = lower value): 1.04
- normalized growth [28]: 1.02
- normalized growth [29]: 1.05
- normalized growth [30]: 1
- normalized growth [21]: 0.99
- normalized growth [31]: 1.01
- normalized growth [23]: 0.979

Structure (SMILES): CC(=O)O[C@H]1CC2(C)[C@@H](C[C@@H](O)[C@H]3[C@@]4(C)CC[C@@H](O)[C@@H](C)[C@@H]4CC[C@@]32C)C1=C(CCC=C(C)C)C(=O)O (some centres not stated)
- normalized growth [26]: 1.02
- normalized growth (S. cerevisiae deletion strains, locus YCL061C, strain MRC1 (second series), stronger effect = lower value): 1.01
- normalized growth [4]: 1.02
- normalized growth (S. cerevisiae deletion strains, locus YDR363W, strain ESC2, stronger effect = lower value): 1.02
- normalized growth [27]: 1.04
- normalized growth [6]: 1.03
- normalized growth [28]: 1
- normalized growth [29]: 1
- normalized growth [30]: 0.974
- normalized growth [21]: 1.01
- normalized growth [31]: 0.996
- normalized growth [24]: 1.01
